TRHR enhancer: allosteric enhancers of human TRH receptor. P34981. TRHR cells, fluo-8 calcium fluorescence, EC20 TRH enhancement. enhancement, % at 2 µM. 360,000 tested, 0.66% active. AID 493056; in the data active means enhancement above about 30%; further: 0% is about no effect
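Enhancer read-out: after compound pinning and an initial kinetic agonist-mode read, an EC20 of TRH (10 nM final) was injected and fluo-8 calcium signal (Ex 480/Em 530) followed at 1 s/cycle for 100 cycles in TRHR-expressing cells.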
D1 antagonist: human D1 dopamine receptor antagonism. 360,000 tested, 3.2% active. HEK293 TREx D1 cells, calcium flux, dopamine EC80; stronger effect = lower value. P21728. activity change, negative = inhibition, % at 10 µM; in the data active means activity change below about -30%; further: on the % scale 0 is the no-effect control and ±100 the full control effect
Target sequence (P21728 whole entry, looked up): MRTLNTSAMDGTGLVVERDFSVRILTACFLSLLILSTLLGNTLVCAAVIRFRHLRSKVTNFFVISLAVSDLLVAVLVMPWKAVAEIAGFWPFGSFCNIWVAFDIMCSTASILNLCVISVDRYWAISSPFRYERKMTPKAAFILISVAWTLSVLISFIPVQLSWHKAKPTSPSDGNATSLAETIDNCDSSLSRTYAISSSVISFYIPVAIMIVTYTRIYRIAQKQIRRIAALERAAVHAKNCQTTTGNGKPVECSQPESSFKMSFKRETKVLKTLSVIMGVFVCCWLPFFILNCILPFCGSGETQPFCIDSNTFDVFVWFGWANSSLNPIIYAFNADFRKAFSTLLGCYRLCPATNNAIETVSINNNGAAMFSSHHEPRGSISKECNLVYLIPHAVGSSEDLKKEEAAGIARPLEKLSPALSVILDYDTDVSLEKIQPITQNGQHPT
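Allosteric or orthosteric antagonism assessed as attenuation of the calcium response to EC80 dopamine, added 180 s after compound, in induced HEK293 Trex D1 cells loaded with no-wash calcium dye.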
D1 potentiator: human D1 dopamine receptor positive modulation. P21728. HEK293 TREx D1 cells, calcium flux, dopamine EC20 potentiation. 360,000 tested, 0.036% active. potentiation, % at 10 µM; in the data active means potentiation above about 30%; further: 0% is about no effect
D1 ag: activates the human D1 dopamine receptor; P21728; HEK293 T-REx D1 cells, calcium flux, agonist mode; activation, % at 2 µM; 360,000 tested, 1% active; further: 0% is about no effect
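Tetracycline-induced HEK293 TREx D1 cells, force-coupled to calcium signalling, were dye-loaded with a no-wash calcium kit. Compound was pin-added after a 10 s baseline. Fluorescence was read kinetically at 1 cycle/s for 180 s, with calcium rises flagged as agonism.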
TRHR agonist: activates the human TRH receptor; P34981; TRHR cells, calcium flux fluo-8, FDSS agonist mode; activation, % at 2 µM; 360,000 tested, 0.18% active; AID 493084; further: 0% is about no effect
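TRHR-expressing cells loaded with fluo-8 calcium dye; 23 nL library compound pin-transferred, kinetic FDSS fluorescence (Ex 480/Em 530) recorded about 180 s for agonist-induced calcium release, before a 10 nM TRH EC20 addition for potentiator mode.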
An asterisk follows results filed as active; / = no result given. Shown are actives, neighbours in structure and some others; about 4.6% of the full set was active somewhere. Unless noted, no stated cut-off is given here; in the data, active means activation above about 30%; inactive means the rest.

SMILES	TRHR enhancer	D1 antagonist	D1 potentiator	D1 ag	TRHR agonist
CCc1cc(=O)oc2c3c(cc(OCC(=O)NCCN4CCOCC4)c12)OC(C)(C)CC3	-1	2	-3	2	-1
CC1CCC(N2CC(=O)N(C3CCCCC3)C(c3ccc(Cl)cc3)C2=O)CC1 (stereo not drawn)	-6	7	0	-4	0
CCOc1ccc(N2C(=O)CN(C)C2=S)cc1	-1	1	-2	1	0
COCCNc1oc(/C=C/c2ccc(F)cc2)nc1C#N	-3	-12	-3	0	-1
O=C1CCC/C(=N/NC(=O)c2sc3ccccc3c2Cl)C1	4	-5	-10	81*	39*
COc1ccc2c3c(cccc13)C(=O)CC2	8	0	-10	52*	122*
O=C(Cn1cc(C(F)(F)F)ccc1=O)NC1CCCC1	-5	-44*	-2	2	0
Cc1ccc(NC(=O)C(NS(=O)(=O)c2ccc3c(c2)CCC(=O)N3)c2ccccc2)cc1C (stereo not drawn)	-3	-3	-2	1	0
Cc1c(NC(=O)CSc2nncn2-c2ccccc2)c(=O)n(-c2ccccc2)n1C	5	-11	-7	2	1
CC(=O)c1ccc(N2CCN(C(=S)Nc3ccc(Oc4ccccc4)cc3)CC2)cc1	1	-33*	-3	6	0
O=C1c2ccccc2C(=O)N1CSc1nnnn1-c1ccccc1	-11	1	-2	3	0
Cc1cc(-c2nnc3n2N=C(c2ccc(-c4ccccc4)cc2)CS3)n[nH]1	-6	1	-4	63*	0
COc1ccc(C(=O)Oc2c(Sc3ccccc3)c(C)nn2-c2ccccc2)cc1OC	5	5	0	3	0
CCCOC(=O)c1ccc2c(c1)C(=O)N(c1ccccc1)C2=O	5	-35*	-4	7	0
Cc1nc2ccccn2c(=O)c1NC(=O)c1ccc(C(F)(F)F)cc1	5	2	-1	0	0
CCOC(=O)c1cc(S(=O)(=O)NCc2ccc(OC)cc2)[nH]n1	-7	6	0	2	0
Cc1ccc(C(=O)NCCOc2cccc(C)c2)cc1	-3	-4	5	1	-1
CC(=O)Nc1c(C)nn(-c2ccccc2)c1N1CCC(C(=O)Nc2cccc(C(F)(F)F)c2)CC1	19	-27	1	2	0
CCOC(=O)CCSc1nc2c(c(C(F)(F)F)c1C#N)CCC2	-4	-38*	4	-1	0
CCO/N=C(\C)c1c(O)cc(C(C)C)n(-c2ccccc2)c1=O	3	-36*	-4	1	0
Cc1ccc(CN(Cc2cccn2-c2nnc(N3CCCC3=O)s2)C(=O)Nc2ccccc2Cl)cc1	3	-69*	-3	2	1
CC(=O)c1cc2c(cc1NS(=O)(=O)c1ccc(C)cc1)OCCO2	2	-37*	6	1	0
COc1cccc(-c2cc(C(F)(F)F)n3nc(C(=O)N4CCCCC4c4cccnc4)cc3n2)c1 (stereo not drawn)	2	-49*	-11	1	-1
CC(CC(=O)Nc1ccc(F)cc1)S(=O)(=O)c1cc2c3c(c1)CCN3C(=O)CC2 (stereo not drawn)	-1	-7	-1	1	0
Cc1onc(-c2ccccc2)c1C(=O)c1c[nH]c(C(=O)NCc2ccncc2)c1	1	-89*	-4	-1	0
SMILES	TRHR enhancer	D1 antagonist	D1 potentiator	D1 ag	TRHR agonist
CCc1ccc(NC(=O)CSc2nc(-c3ccccc3)no2)cc1	0	-16	-4	9	1
CSc1cccc(NC(=O)Cn2nc(C)c3sc4ccccc4c3c2=O)c1	3	3	-2	2	-1
COc1ccc(Cl)c(NC(=O)NCCN2CCN(c3ccccc3)CC2)c1	0	-65*	-6	7	0
COC(=O)c1ccccc1NC(=O)c1ccc(CN2CC(=O)N3CCCCC3C2=O)cc1 (stereo not drawn)	6	0	5	-2	-1
COc1cccc(NC(=O)Cn2c(=O)n(-c3ccccc3)c(=O)c3ccc(C(=O)NCc4ccc5c(c4)OCO5)cc32)c1	-5	2	-2	2	2
O=C1CC(c2ccccc2Cl)CC(O)=C1C=NCCCO (stereo not drawn)	34*	15	-10	2	0
COc1ccccc1Nc1nn2c(=O)c3ccc(C(=O)NCCc4ccccc4)cc3nc2s1	2	-11	2	3	1
CN(Cc1nc(Cc2ccccc2F)no1)CC1(N2CCOCC2)CCCCC1	1	0	-7	1	1
COc1ccc(Cn2c(C(=O)O)c(CNCCc3ccccc3Cl)c3ccc(C)cc32)cc1	-2	-9	-1	2	0
O=C(/C=C/c1cccc([N+](=O)[O-])c1)NCCN1C(=O)S/C(=C\c2ccc(F)cc2)C1=O	-3	-40*	-4	4	0
CC(C)(C)OC(=O)NCCCCCc1nnc(SCc2cccc(F)c2)o1	-5	-36*	-8	18	1
C=C1C(=O)C=C2CN(C(=O)c3ccccc3)[C@@](Cc3ccc(F)cc3)(C(=O)OC)[C@@H]12	0	-35*	5	90*	17
CCCN(Cc1nnc(-c2ccccc2Cl)o1)C(=O)c1cc2ccccc2o1	-14	-31*	-4	12	-1
NC(=O)c1c(NC(=O)CN2CCCC2)sc2c1CCCC2	2	-18	1	-3	0
CCC(NC(=O)Cc1c(C)c2ccc(OC)c(C)c2oc1=O)C(=O)NC(Cc1ccc(Cl)cc1)C(=O)O (stereo not drawn)	9	21	0	2	0
CCOC(=O)Cn1c(=O)n(-c2ccccc2OC)c2nc(-c3ccc(C(C)C)cc3)nc(C(N)=O)c21	0	-9	0	9	1
CC(=O)c1ccc(OC2OCCOC2Oc2ccc(C(C)=O)cc2)cc1 (stereo not drawn)	-1	-39*	-9	7	0
N#C/C(=C\c1ccc[nH]1)S(=O)(=O)c1ccccc1	-1	-32*	-2	20	2
CCOc1ccc2nc(Cl)c(C3CC(c4ccc(C)cc4)=NN3C(=O)CCCC(=O)O)cc2c1 (stereo not drawn)	15	11	-2	0	1
COc1ccc(NC(=O)CN2C(=O)CSc3ccc(S(=O)(=O)N(C)C)cc32)cc1OC	0	-6	-6	3	0
Cc1ccc(C)c(OCc2nnc(N)s2)c1	35*	7	-7	2	0
Cc1sc2ncnc(N/N=C/c3ccc(O)cc3)c2c1C	1	-86*	-6	1	1
COC(=O)c1ccccc1S(=O)(=O)N1CCC(C(=O)OCc2ccc([N+](=O)[O-])cc2)CC1	-2	-40*	-2	13	1
Cc1ccc(CNC(=O)c2ccc(N3CCCC3)c(NC(=O)Nc3ccc(F)c(Cl)c3)c2)cc1	-1	8	0	0	0
CCOC(=O)c1cc(OC(=O)c2cccnc2)n(-c2ccccc2)n1	0	-39*	6	0	0
